# The source made the active and inactive calls.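 Rule for the calls: active = visual image review flags a hit and inhibition of aggregation exceeds 20%; inconclusive = visual hit but inhibition at or below 20%; inactive = no hit on visual image review.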
# Test: inhibitors of mutant huntingtin aggregation, primary screen, imaging, exon1htt(103Q)mCFP cells, high-content imaging (AID 483);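 note: compound exposure lasted 3 days before fixation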;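 for nuclei count: percent of the per-plate median nuclei count of sample wells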
# Details: exon1htt(103Q)mCFP cell line, aggregate imaging, at 2 µM; inhibition of aggregation: stronger effect = higher value; nuclei count: measured here: cell count, toxicity
Structure (SMILES),nuclei count,inhibition of aggregation
CCOC(=O)C1CCCN(C(=O)c2cc3c(=O)n4cccc(C)c4nc3n2C)C1 (stereo not given),91.5%,3.5% (inactive)
COc1ccc(OC)c(S(=O)(=O)N2CCC(C(=O)NCc3ccccc3OC)CC2)c1,107%,-13.8% (inactive)
CCOC(=O)N1CCN(C(=O)CSc2nnc(-c3cc(OC)cc(OC)c3)o2)CC1,67.5%,-10.3% (inactive)
CCCC(=O)Nc1cnc(NC(=O)c2cccc(F)c2)cc1C,95.6%,6.6% (inactive)
COc1ccc2cc(C#N)c(SCC(=O)N3CCCC3)nc2c1,116%,-17.8% (inactive)
c1ccc(CC2CCN(C(c3cccs3)c3nnnn3C3CCCC3)CC2)cc1 (stereo not given),108%,7.1% (inactive)
COc1ccc(-n2c(=O)c3c4c(sc3n3c(C)nnc23)CCCC4)cc1,100%,4.3% (inactive)
CN(C)S(=O)(=O)NC(c1ccccc1)c1ccccc1,102%,3.3% (inactive)
COc1ccc(C2=NOC(C(=O)NC3CCCCC3)C2)cc1OC (stereo not given),104%,1.9% (inactive)
CCCCCC1CC(CC(=O)O)C(=O)O1 (stereo not given),80.6%,20.9% (inactive)
CC(c1ccccc1)n1cnc2ccccc21 (stereo not given),94.1%,17.1% (inactive)
COc1ccc(OC)c(C2C(C(=O)Nc3ccc(F)cc3)=C(C)Nc3nc(CCCO)nn32)c1 (stereo not given),117%,-11.2% (inactive)
Cn1c(=O)c2c(nc(Br)n2CCSc2nnnn2-c2ccccc2)n(C)c1=O,94.6%,19% (inactive)
O=C(Nc1ccc(S(=O)(=O)Nc2ccc(Cl)cc2)cc1)C1CCCO1 (stereo not given),104%,3.9% (inactive)
Fc1ccccc1Cn1nnc2c(-n3ccnc3)ncnc21,103%,-7.5% (inactive)
O=C(c1ccc(Br)o1)N1CCN(c2ccc3nnc(-c4ccccc4)n3n2)CC1,80.7%,3% (inactive)
CC1Cc2nc(SCC(=O)Nc3nccs3)n(C)c(=O)c2S1 (stereo not given),109%,12.8% (inactive)
CCOc1cc(-c2nc(-c3ccc(C)nc3OCC)no2)cc(OCC)c1OCC,79.5%,32.3% (inactive)
CCn1c(C(C#N)/C(=N\S(=O)(=O)c2cccs2)c2ccccc2)nc2ccccc21 (stereo not given),94.2%,-17.3% (inactive)
O=C(c1cnn2c1NC(c1ccco1)CC2C(F)(F)F)N1CCN(c2cccc(Cl)c2)CC1 (stereo not given),114%,-7.8% (inactive)

Structure (SMILES),nuclei count,inhibition of aggregation
Oc1ccc(Cl)cc1-c1cc(-c2ccccc2)n[nH]1,81.5%,26.3% (inactive)
Cc1cccc(-c2cc3nc4c(c(N5CCOCC5)n3n2)CCCC4)c1,107%,1.5% (inactive)
CCc1nnc(NC(=O)c2cc3ccccc3oc2=O)s1,96.9%,15.7% (inactive)
O=C(CCS(=O)(=O)c1cccc2nonc12)Nc1cccc2c1CCCC2,109%,-20.7% (inactive)
Cc1nn(-c2ccc(F)cc2)c2c1cc(C#N)c1nc3ccccc3n12,69.3%,29.9% (inactive)
Oc1c(C(c2ccccc2)N2CCc3ccccc3C2)sc2ncnn12 (stereo not given),111%,-23.6% (inactive)
O=C1CN(C(=O)COC(=O)c2ccccc2NC(=O)c2ccco2)c2ccccc2N1,108%,7.3% (inactive)
COc1cccc(-c2noc(C3CCCN(C(=O)Cc4ccccc4)C3)n2)c1 (stereo not given),109%,5.5% (inactive)
CCCCCn1c(CN2CCN(C)CC2)nc2c1c(=O)n(C)c(=O)n2C,95.8%,-17.1% (inactive)
CC(C)OC(=O)c1cccc(C(=O)O)n1,92.5%,-5.9% (inactive)
CC1CCCCN1CCNS(=O)(=O)c1ccc2c(c1)oc(=O)n2C (stereo not given),89.3%,4.6% (inactive)
CCCc1nnc2n1N=C(c1ccc(-c3cc(Cl)ccc3Cl)o1)CS2,100%,4.8% (inactive)
COc1cccc(CNc2nc3nc(C)c(Cl)c(C)n3n2)c1,86.4%,-5% (inactive)
COc1ccc(CNc2nc(NCc3ccc(OC)cc3)n(S(C)(=O)=O)n2)cc1,86.3%,26% (inactive)
COc1cccc(NC(=O)N(Cc2ccco2)C(C)c2cccs2)c1 (stereo not given),103%,-16.2% (inactive)
Cc1nnc(SCC(=O)NCc2ccccc2)s1,78.7%,27.7% (inactive)
O=C(c1ccco1)N1CCN(CC2CC3C=CC2C3)CC1 (stereo not given),7.7%,-30.9% (inactive)
CCOC(=O)CSc1nnc2n1C(C)(C)Cc1ccccc1-2,51.3%,0.5% (inactive)
CCN(CC)CCN1C(=O)C(=O)/C(=C(/O)c2c(C)[nH]c(C(=O)OC)c2C)C1c1ccccc1OC (stereo not given),109%,-20.7% (inactive)
CCOC(=O)C(C)(C)Sc1nc2c(cnn2-c2ccc(C)cc2)c(=O)[nH]1,106%,-13.4% (inactive)

# Source: PubChem BioAssay
